Test systems include NCI-H23 lung; NCI-H226 lung; NCI-H322M lung; HOP-62 NSCLC; NCI-H460 lung; HOP-92 NSCLC; NCI-H522 lung; A549/ATCC NSCLC; 786-0 renal; COLO 205 colon; DU-145 prostate; K-562 leukemia; MALME-3M melanoma; MDA-MB-231 breast; RXF 393 renal; SF-268 CNS; SF-295 CNS; SF-539 CNS; UACC-257 melanoma; M14 melanoma.
Experiment in all cases: NCI-60 one-dose screen, 48 h (100 = growth as untreated, 0 = no growth, -100 = all killed)
Holding throughout (conditions): 10 µM unless noted

This is part of a sample that, as a whole, favours compounds with a hit. Of some 83,000 tested, about 20% had one in any assay.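 Method: cells in 96-well plates; compound added at one concentration; 48 h incubation; percent growth measured; values under 10 scored active.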 Unmarked numbers belong to inactive results. The source made the active and inactive calls.

On to `CCOC(=O)CC1CSC(N/N=C(/C)c2cccc(C(F)(F)F)c2)=N1` (stereo not given), for which the growth in the assay with NCI-H23 lung was 103%; with NCI-H226 lung, 99.6%; in the assay with NCI-H322M lung, 89.6%; in the assay with HOP-62 NSCLC, 97%; in the assay with NCI-H460 lung, 110%; with HOP-92 NSCLC it was 100%. Also, the growth was 82.2% in the assay on NCI-H522 lung; 87.7% in the assay on A549/ATCC NSCLC; 97% in the assay with 786-0 renal; 107% in the assay with COLO 205 colon; 102% with DU-145 prostate; 80.6% in the assay with K-562 leukemia. The growth is 95.3% in the assay on MALME-3M melanoma; 94.4% in the assay on MDA-MB-231 breast; 109% in the assay with RXF 393 renal; 100% in the assay with SF-268 CNS; 93.5% with SF-295 CNS; 103% in the assay with SF-539 CNS. In addition, the values for the growth in the assay with UACC-257 melanoma and in the assay on M14 melanoma were 87.9% and 101%, respectively.
As to `O=C1/C(=C/c2cccc([N+](=O)[O-])c2)COc2ccc(O)c(O)c21`, the growth with NCI-H23 lung is -27.4% (active); with NCI-H226 lung it was 81.5%; in the assay on NCI-H322M lung it was 28.7%; with HOP-62 NSCLC it was -31.3% (active); in the assay with NCI-H460 lung, 4.3% (active); in the assay with HOP-92 NSCLC it was -43.1% (active). Moreover, the growth in the assay on NCI-H522 lung is -71.3% (active); in the assay on A549/ATCC NSCLC it was 9.74% (active); in the assay with 786-0 renal, -87.9% (active); in the assay on COLO 205 colon, -18.2% (active); in the assay on DU-145 prostate, 2.4% (active); in the assay on K-562 leukemia it was 6.45% (active). Also, the growth was -53.3% (active) in the assay with MALME-3M melanoma; -76.9% (active) in the assay with MDA-MB-231 breast; -81.3% (active) in the assay with RXF 393 renal; -4.32% (active) with SF-268 CNS; 58.6% in the assay on SF-295 CNS; -89.1% (active) in the assay with SF-539 CNS. Further, the figures for the growth in the assay with UACC-257 melanoma and with M14 melanoma were 3.37% (active) and -63.9% (active), respectively.
With `COC(=O)c1cc(-c2cc(OC)c(OC)c(OC)c2)[nH]c1N/N=C/c1c(Cl)cccc1Cl`, the growth in the assay on NCI-H23 lung was -15.6% (active); in the assay with NCI-H226 lung, 72.5%; with NCI-H322M lung, 45.3%; with HOP-62 NSCLC, -43.9% (active); with NCI-H460 lung, 2.31% (active); in the assay with HOP-92 NSCLC, -34.8% (active). Moreover, the growth was -45.3% (active) in the assay on NCI-H522 lung; 28.1% in the assay on A549/ATCC NSCLC; -44.4% (active) in the assay with 786-0 renal; 56.1% in the assay with COLO 205 colon; 45.6% in the assay on DU-145 prostate; 6.67% (active) with K-562 leukemia. For the same compound, the growth in the assay with MALME-3M melanoma is -8.03% (active); with MDA-MB-231 breast, 23.6%; in the assay on RXF 393 renal, 21.6%; in the assay on SF-268 CNS, 31.7%; in the assay on SF-295 CNS, -41.9% (active); in the assay on SF-539 CNS, -43.1% (active). Besides, the growth is 45.6% in the assay with UACC-257 melanoma and 58.7% in the assay on M14 melanoma.
As for `CCN(CC)CCN1C(=O)c2c(c(C)c3c(oc4cc(OC)ccc43)c2C)C1=O`, the growth in the assay on NCI-H23 lung was 95.9%; with NCI-H226 lung, 27.8%; in the assay on NCI-H322M lung, 85.3%; in the assay with HOP-62 NSCLC, 95.9%; with NCI-H460 lung, 44.7%; in the assay with HOP-92 NSCLC, 100%. The growth was 91.9% in the assay with NCI-H522 lung; 104% with A549/ATCC NSCLC; -74% (active) with 786-0 renal; 99.1% with COLO 205 colon; 75.1% in the assay with DU-145 prostate; -29.2% (active) with K-562 leukemia. Also, the growth in the assay with MALME-3M melanoma was 102%; in the assay with MDA-MB-231 breast, 58.4%; in the assay with RXF 393 renal, 73.1%; with SF-268 CNS, 89.6%; with SF-295 CNS, 89.4%; in the assay with SF-539 CNS, 70.6%. The values for the growth in the assay on UACC-257 melanoma and in the assay with M14 melanoma were 127% and 98.9%, respectively.
In the case of `COc1ccc2c(c1)c(-c1nc(-c3cn(C)c4ccncc34)cs1)cn2C`, the growth with NCI-H23 lung was 92.2%; in the assay on NCI-H226 lung, 113%; with NCI-H322M lung, 95.7%; in the assay on HOP-62 NSCLC it was 94.7%; with NCI-H460 lung, -64.5% (active); in the assay with HOP-92 NSCLC it was 81.8%. In addition, the growth was 87.3% with NCI-H522 lung; 2.44% (active) in the assay on A549/ATCC NSCLC; 84.8% with 786-0 renal; 92.6% with COLO 205 colon; -21.9% (active) in the assay with DU-145 prostate; -48.9% (active) in the assay on K-562 leukemia. Moreover, the growth was -53.6% (active) with MALME-3M melanoma; -61.2% (active) with MDA-MB-231 breast; -91.7% (active) in the assay on RXF 393 renal; 88.5% with SF-268 CNS; 55.3% in the assay with SF-295 CNS; 57.4% in the assay with SF-539 CNS. Also, the growth with UACC-257 melanoma was 114%; in the assay with M14 melanoma, -90.3% (active).
On to `CC/C(=C(/c1ccc(Cl)cc1)c1ccc(OCCCN(C)C)cc1)c1ccc(OC)cc1`, for which the growth in the assay with NCI-H23 lung is 78.6%; in the assay on NCI-H226 lung it was 104%; in the assay with NCI-H322M lung, 67.5%; with HOP-62 NSCLC, 99.1%; in the assay on NCI-H460 lung, 5.32% (active); in the assay on HOP-92 NSCLC, 49.8%. Besides, the growth was 87.3% in the assay on NCI-H522 lung; 49.8% with A549/ATCC NSCLC; 57.9% in the assay with 786-0 renal; -65.3% (active) in the assay on COLO 205 colon; 85.7% with DU-145 prostate; -27.4% (active) with K-562 leukemia. The growth is 74.1% in the assay with MALME-3M melanoma; 76.3% in the assay with MDA-MB-231 breast; 53.1% in the assay on RXF 393 renal; 84.2% in the assay with SF-268 CNS; 88.5% with SF-295 CNS; 82.8% in the assay on SF-539 CNS. For the same compound, the growth with UACC-257 melanoma was 84.7%; with M14 melanoma, 32.8%.
As for `CC(=O)/C(Br)=C/c1ccc(Br)o1`, the growth is 68.4% in the assay with NCI-H23 lung; 85.4% with NCI-H226 lung; 102% in the assay on NCI-H322M lung; 137% with HOP-62 NSCLC; 105% with NCI-H460 lung; 33.8% with HOP-92 NSCLC. The growth in the assay on NCI-H522 lung is 55.7%; in the assay with A549/ATCC NSCLC, 102%; in the assay with 786-0 renal, 5.9% (active); in the assay on COLO 205 colon, 73.8%; with DU-145 prostate it was 68.5%; in the assay with K-562 leukemia, 4.61% (active). For the same compound, the growth in the assay on MALME-3M melanoma is 61.4%; in the assay with MDA-MB-231 breast, 95.7%; in the assay with RXF 393 renal, -13.5% (active); in the assay on SF-268 CNS, 75%; in the assay on SF-295 CNS, 73.7%; with SF-539 CNS it was 94%. Also, the values for the growth in the assay on UACC-257 melanoma and in the assay with M14 melanoma were 102% and 64.9%, respectively.
Regarding `C(=N\Nc1nnc2n1N=C(c1ccccc1)CS2)/c1ccc(OCc2ccccc2)cc1`, the growth in the assay on NCI-H23 lung was 103%; in the assay on NCI-H226 lung, 88.9%; with NCI-H322M lung it was 107%; in the assay on HOP-62 NSCLC, 110%; with NCI-H460 lung it was 106%; in the assay on HOP-92 NSCLC, 110%. The growth was 88.1% in the assay on NCI-H522 lung; 91.1% in the assay on A549/ATCC NSCLC; 110% in the assay with 786-0 renal; 112% with COLO 205 colon; 104% in the assay with DU-145 prostate; 57.6% with K-562 leukemia. In addition, the growth was 125% in the assay on MALME-3M melanoma; 108% with MDA-MB-231 breast; 80.1% with RXF 393 renal; 115% with SF-268 CNS; 101% in the assay on SF-295 CNS; 102% in the assay on SF-539 CNS. Also, the growth in the assay with UACC-257 melanoma is 103%; in the assay on M14 melanoma it was 113%.

The values are drawn from PubChem BioAssay (NCI).
